# High-throughput results as filed in PubChem.
# MbtI inh: blocks the Mycobacterium tuberculosis siderophore enzyme MbtI | P9WFX0 | purified MbtI enzyme, fluorescence intensity read-out | inhibition, % (no concentration beside the values) | hit rate 0.89% among 100,000 | AID 493033; in the data active means inhibition mostly above about 56%, no sharp cut-off; inactive means mostly below about 77%
# Target sequence (P9WFX0 whole entry, looked up): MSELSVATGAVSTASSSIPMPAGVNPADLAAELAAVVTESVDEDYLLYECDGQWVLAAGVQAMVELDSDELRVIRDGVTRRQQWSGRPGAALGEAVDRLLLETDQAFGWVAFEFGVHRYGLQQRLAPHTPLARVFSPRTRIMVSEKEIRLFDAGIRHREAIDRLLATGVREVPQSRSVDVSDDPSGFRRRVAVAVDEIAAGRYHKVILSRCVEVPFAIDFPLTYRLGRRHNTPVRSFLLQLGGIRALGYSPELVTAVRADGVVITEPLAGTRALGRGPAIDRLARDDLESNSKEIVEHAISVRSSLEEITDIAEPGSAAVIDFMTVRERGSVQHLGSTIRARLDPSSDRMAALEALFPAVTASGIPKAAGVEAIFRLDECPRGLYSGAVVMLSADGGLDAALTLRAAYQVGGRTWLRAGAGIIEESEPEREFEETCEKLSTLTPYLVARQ
# Mtb MenB inh: Mtb MenB enzyme inhibition. inhibition, % (no concentration beside the values). P9WNP5. hit rate 0.43% among 100,000. AID 540299. MenB enzyme assay, absorbance read-out; in the data active means inhibition above about 21%, passing the limit was not always enough
# Polio RdRp inh: inhibitors of poliovirus RNA polymerase binding and polymerization; P03300; % elongation, % (compound at 16.7 µg/mL); poliovirus polymerase elongation, fluorescence polarization; hits give low values; hit rate 0.66% among 150,000; in the data active means % elongation below about 90%
# An asterisk follows results filed as active; nt = no result shown; ! = not confirmed by another sample. A selection: hits, their analogues and other compounds. The true share with any hit is near 1.4%.
SMILES,MbtI inh,Mtb MenB inh,Polio RdRp inh
Cc1[nH]n(-c2nc3ccccc3s2)c(=O)c1C1OC(=O)c2ccccc21 (stereo not drawn),95.4*,-35.3,93.0
O=C1C=CC(=O)C(CCC2=CC(=O)C=CC2=O)=C1,98.1*,14.2,101.0
CCN(CC(=O)Nc1ccc(S(N)(=O)=O)cc1)CC(=O)Nc1cc(Cl)ccc1C,-2.4,-11.3,104.0
CCOC(=O)c1sc(NC(=O)C2c3ccccc3Oc3ccccc32)c(C#N)c1C,nt,nt,76.0*
COc1cc2c(C#N)c(N(C)CCc3ccc(OC)c(OC)c3)nc(N)c2c(N)n1,-71.1,5.4,125.0
C=CCn1c(SCC(=O)NC(=O)Nc2ccccc2F)nc2ccccc21,-0.8,-22.4,nt
C=CCNC(=S)N/N=C1\C=C(C)CC(C)(C)C1,-1.3,-52.8,107.0
CSc1nc(NC(N)=S)nc(NC(C)C)n1,87.0*,-30.0,101.0
COc1cccc(C(=O)CC#N)c1,-8.2,-0.1,104.0
Nc1ccc2nc(CCCO)[nH]c2c1,58.9,28.4,54.0*
CN(C)C(=O)c1ccccc1NS(=O)(=O)c1ccc(Br)cc1,1.1,nt,102.0
Cc1ccc(NC(=O)N2CCC3(CC2)OCCO3)cc1Cl,-12.5,-11.3,101.0
S=c1sc2ccccc2n1CN1CCCCC1,65.7,1.0,103.0
CCCCCCSc1n[nH]c(=O)[nH]c1=O,-8.4,-8.6,86.0*
c1cc(CNc2ccc(N3CCCC3)cc2)ccn1,99.7*,-20.2,99.0
CCOC(=O)Cn1cnc2sc(C(=O)OCC)c(C)c2c1=O,15.5,47.7*,102.0
CS(=O)(=O)N(CC(=O)Nc1ccc(S(=O)(=O)N2CCCCC2)cc1)c1ccccc1F,-12.9,-10.2,98.0
COc1ccc(C(CN)CC(=O)O)cc1 (stereo not drawn),-9.2,-24.0,104.0
CC1CCCCC1NC(N)=O (stereo not drawn),-7.9,1.7,101.0
Cc1ccc(OC(=O)C23CC4CC(CC(C4)C2)C3)cn1,14.6,42.2*,101.0
CCc1ccc(C2CC(c3ccccc3)=NN2C(=O)CCCC(=O)O)cc1 (stereo not drawn),-5.5,-31.5,98.0
CC1=NOC(=O)/C1=C/c1ccc(O)cc1,92.3*,-38.1,99.0
CN(C(=O)Nc1cn(C)c(=O)c2ccccc12)c1ccccc1,nt,nt,99.0
CCc1ccc(C2=CC(=O)C=CC2=O)cc1,43.1,1.8,102.0
COC(=O)C1CC(C)=CC(C)C1C(=O)O (stereo not drawn),-0.9,-31.4,104.0
SMILES,MbtI inh,Mtb MenB inh,Polio RdRp inh
O=C(O)C1OC(Oc2cc(O)c3c(=O)cc(-c4ccccc4)oc3c2O)C(O)C(O)C1O (stereo not drawn),14.7,0.3,100.0
CCOC(=O)/C(C#N)=C1\CC2CCC1(C)C2(C)C (stereo not drawn),83.8*,20.7,98.0
O=c1[nH]c2ccc(S(=O)(=O)Nc3cc(Cl)ccc3O)cc2o1,nt,nt,104.0
COc1ccc(-c2oc3ncn4nc(COc5ccc(Cl)cc5)nc4c3c2-c2ccc(OC)cc2)cc1,nt,nt,55.0*
C/C(O)=C(\C#N)P(C)(=O)OC(C)C (stereo not drawn),1.2,40.7*,98.0
N#Cc1cnc(SCCc2ccccc2)nc1N,48.4,33.1*,105.0
Cc1sc2nc(NCCO)[nH]c(=O)c2c1C,5.2,-6.8,101.0
CC(=O)NCC(c1ccco1)N1CCN(c2ccccc2)CC1 (stereo not drawn),3.1,13.1,100.0
N#CC(=S)Nc1ccc(F)cc1,6.8,-9.0,85.0*
C[N+]1(C)C2CCC1CC(OC(=O)C(CO)c1ccccc1)C2 (stereo not drawn),65.0*!,9.3,104.0
Cc1ccc(C(=O)N/N=C/c2ccc(O)c(O)c2O)c(C)c1,43.5,-31.7,95.0
O=c1[nH]c2ccccc2n1CCOc1ccccc1,nt,-20.4,109.0
O=S(=O)(/C=C/c1ccccc1)N1CCN(Cc2coc(-c3cccs3)n2)CC1,-5.0,-23.7,105.0
COc1cc(/C=C(\C#N)C(=O)C(C)(C)C)ccc1O,49.8,-62.5,103.0
Cn1c(SCc2ccccc2)nnc1C1CCN(C(=O)NCc2ccccc2)CC1,-4.9,7.1,101.0
CCOC(=O)c1cccc(NC(=O)c2oc3c(c2C)-c2nn(CC)cc2CC3)c1,nt,nt,64.0*
CCOC(=O)c1sc2ncn(CC(=O)OC)c(=O)c2c1C,nt,-19.1,106.0
O=C(CSCCCc1nc(-c2ccccc2)no1)Nc1ccc(F)c(F)c1,19.6,-4.2,105.0
CCC(C)c1ccc(NC(=O)COC(=O)c2cccc(F)c2)cc1 (stereo not drawn),-12.2,nt,102.0
O=C(/C=C/c1ccco1)Nc1cccc(NC(=O)/C=C/c2ccco2)n1,nt,3.6,95.0
CCOc1ccc(-c2csc(Cn3c(CN4CCN(C)CC4)nc4ccccc4c3=O)n2)cc1,84.6*,-6.2,66.0*
O=C1CC(c2n[nH]c(=S)o2)CN1c1ccc(Cl)cc1 (stereo not drawn),81.8*,17.0,99.0
CCOc1ccc(C(=S)N2CCCC2)cc1,-6.2,-44.2,103.0
Cc1cccc(N2CCN(C(=O)Nc3cn(CC(C)C)c(=O)c4ccccc34)CC2)c1C,nt,nt,98.0
O=c1oc2ccccc2nc1/C=C(\O)c1ccccc1,0.8,1.3,83.0
SMILES,MbtI inh,Mtb MenB inh,Polio RdRp inh
C=CCn1c(C(C)Oc2cccc(C)c2)nc2ccccc21 (stereo not drawn),-13.2,-19.2,103.0
Cc1nnc(NC(=O)c2cccc(Cl)c2)s1,-1.6,nt,102.0
S=c1[nH]nc(-c2ccncc2)o1,96.7*,nt,nt
CN(C)C(=O)COc1ncnc2ccccc12,-1.3,nt,102.0
COc1ccc(CC(=O)Sc2nc3ccccc3o2)cc1,nt,-8.4,107.0
Cc1ccc(-n2c(C)c(C)c(C#N)c2N)cc1,22.8,5.5,99.0
CCc1nnc(NC(=O)c2sc3nc4ccc(OC)cc4cc3c2N)s1,-10.5,-49.0,101.0
O/N=C/c1nc2cc(Cl)ccc2o1,103.2,6.8,76.0*
CCOc1nc2ccccc2c(=O)n1Cc1ccccc1,-2.5,nt,nt
COC(=O)c1ccc(COC(=O)c2oc3ccc(OC)cc3c2C)o1,101.3,-14.7,103.0
COc1cccc(C2C(C#N)=C(N)Oc3c2c(=O)n(C)c(=O)n3C)c1 (stereo not drawn),-20.4,-42.2,101.0
COc1ccc(CN2CCC(C(=O)NCc3ccc(C)cc3)CC2)cc1,nt,7.4,102.0
NC(=S)CC(=O)Nc1ccccc1,92.6*,-36.2,101.0
COc1cccc(CNC23CC4CC(CC(C4)C2)C3)c1OCc1ccccc1F,nt,-17.4,103.0
CC1CCCC(NC(=O)COC(=O)Cc2cccs2)C1C (stereo not drawn),21.8,-7.5,100.0
CC(=O)N(Cc1cccnc1)Cc1cc2cc3c(cc2[nH]c1=O)OCCO3,89.2,-77.8,99.0
COc1cc(/C=C2/C(=O)NN(c3ccc(Cl)cc3)C2=O)ccc1OC(=O)c1ccco1,98.8*,-42.0,101.0
